# Data taken from ChEMBL document CHEMBL4513216, “Probing the Open Global Health Chemical Diversity Library for Multistage-Active Starting Points for Next-Generation Antimalarials” (ACS Infect Dis, 2020).
# The campaign covered roughly 69,000 compounds. About 8,600 (12%) showed an effect of 50% or more. The list comes from a sample in which strong results are over-represented; it also holds similar structures and randomly drawn compounds.
# Tested on: Plasmodium berghei
# Experiment: Screen against P. berghei liver stage (PbLuc), transformed with Luciferase, at 10uM
# Assay type: functional, HepG2
# Conditions: tested at 10 uM
row,SMILES,INHIBITION [%]
1,O=C(c1cnccn1)N1CCc2onc(CN3CCOCC3)c2C1,45.5
2,CN1CCC2(CCCN(c3nccc(C(F)(F)F)n3)C2)CC1,-2.35
3,CCC(CO)N(Cc1cccs1)C(=O)Cc1ccncc1 (stereo not drawn),41.4
4,C[C@@H]1C[C@@H]2CCN(Cc3nccs3)C[C@H]2O1,40.8
5,Cn1cc(CN2CC(C(=O)Nc3ccccc3)C3(CCOCC3)C2)cn1 (stereo not drawn),48.2
6,O=C1CC(NCc2ccc(OC(F)F)cc2)CN1Cc1cccc(F)c1 (stereo not drawn),0.38
7,Cn1cnc2c1C(COCC1CC1)CN(C(=O)Cc1ccsc1)C2 (stereo not drawn),11.1
8,Cc1noc(C(C)N(C)CC(=O)NCCc2ccc(Cl)cc2)n1 (stereo not drawn),-9.3
9,Cc1nn(C)c2nc(C(C)C)cc(C(=O)Nc3n[nH]c(C4CC4)n3)c12,45.3
10,CC(C)=CCCC(C)CN1CCC(n2cc(C(=O)NCCO)nn2)CC1 (stereo not drawn),60.9
11,CN(C)C(=O)N1CC[C@@H](O)[C@@H]1Cc1cnn(C)c1,19.5
12,CCC(CO)N(Cc1ccccn1)Cc1c[nH]nc1-c1ccc(F)cc1 (stereo not drawn),78.9
13,CN(C)c1cc(C2CCCN(C(=O)c3noc4c3CCCC4)C2)ccn1 (stereo not drawn),65.7
14,Cc1cc(NC(=O)c2ccccc2Br)n(C)n1,53.2
15,Cc1nn(C)c(Cl)c1C1CCCN1C(=O)c1csnn1 (stereo not drawn),10
16,c1cnn(CCCO[C@@H]2CC[C@H]3[C@H]2OCCN3CC2CC2)c1,53
17,CCOc1cncc(N2CCCC2c2nnc3n2CCCCC3)n1 (stereo not drawn),24.2
18,CC(C)NC(=O)N1Cc2nccn2CC(COc2cccnc2)C1 (stereo not drawn),22.4
19,O=C(O)c1ccnc(-c2ccnc(N3CCCCCC3)n2)c1,4.41
20,Cc1ncnc2c1CCN(c1cc(C(F)(F)F)ncn1)CC2,-17
21,Cc1ccc(C(=O)N2CCCC(N(C)C(=O)OC(C)(C)C)C2)o1 (stereo not drawn),37.8
22,Cc1ccc(CN2CCn3c(COc4cccnc4)cnc3C2C)o1 (stereo not drawn),25.8
23,O=C(c1cccnc1)N1CCc2c(COCC3CC3)cncc2C1,-5.05
24,COc1ccc(C2CC(=O)Oc3cc(C)[nH]c(=O)c32)cc1O (stereo not drawn),15.4
25,CCC(C(=O)NCc1ccn(-c2ccc(F)cc2)n1)N1CCCC1=O (stereo not drawn),2.82
26,Cc1ccccc1CNC(=O)N1C[C@@H]2C[C@H](C(=O)N(C)C)[C@H](C1)O2,5.63
27,CCc1nc(CNCCn2cc(C)cn2)no1,0.914

row,SMILES,INHIBITION [%]
1,Cc1ccc(=O)n(CC2(O)CCN(Cc3cc(C)c(O)c(C)c3)CC2)n1,42.1
2,Cc1ncc(CN(Cc2ccccn2)Cc2ccccc2Cl)n1C,69.4
3,O=C(NCCCc1nc(=O)[nH][nH]1)Nc1cccc(F)c1,48
4,OC(CN(Cc1ccccc1)Cc1ccon1)c1ccco1 (stereo not drawn),-21
5,Cc1cnc(CN2CCCC2c2noc(C3CC3)n2)cn1 (stereo not drawn),-4.94
6,O=C1NC2(CCCCC2)c2nnnn2-c2ccc(Br)cc21,42.4
7,Cc1cncc(C2CCCN2CC(N)=O)n1 (stereo not drawn),35
8,Brc1ccc2[nH]c3c(c2c1)CCCC3c1nn[nH]n1 (stereo not drawn),0.0996
9,CNc1nccc(-c2cnc3sc(C)c(C)n3c2=O)n1,-4.82
10,CC(=O)c1c(F)cccc1N1CCC(CS(N)(=O)=O)CC1,30.1
11,Cc1ccc(C(=O)NC2CCN(Cc3noc(C(C)(C)C)n3)CC2)s1,-42.8
12,Cc1nc(-c2cc(Cl)cc3c2OC(CN)C3)c[nH]1 (stereo not drawn),68.3
13,Cc1csc(CN2C[C@@H]3COC[C@]3(COCC(=O)N(C)C)C2)n1,-2.35
14,CCc1ccc(C2c3nc[nH]c3CCN2Cc2nccn2CC)nc1 (stereo not drawn),29.3
15,COc1ccc(COCC(=O)N2CCC(c3nncn3C)CC2)cc1,39.2
16,CC(C)CN1CCc2[nH]cnc2C12CCN(C(=O)c1cncn1C)CC2,33.4
17,Cc1nc(C)n(CC2CCCN(c3ncnc4ccccc34)C2)n1 (stereo not drawn),88.2
18,O=C(COCC1CC1)Nc1ncn(CC(=O)N2CCCCCC2)n1,-32.4
19,O=C(CN1CCN(c2ccc3nncn3n2)CC1)NC1CCCC1,-0.219
20,Cc1cc(NC(=O)NCCCSc2nncn2C)no1,15
21,CCC(=O)NCCc1cc(N2CCN(C(C)=O)CC2)nc(C2CC2)n1,51.2
22,Cc1n[nH]c(C)c1CN(C)C(C(=O)O)c1c(F)cccc1OC(C)C (stereo not drawn),40.6
23,O=C(Cc1noc2ccccc12)N1CCC(Nc2cccnn2)CC1,43.3
24,CC(C)Cn1cnc2ccc(NC(=O)CCCn3cccn3)cc2c1=O,13.2
25,CCCC(=O)NCc1cccc(C(=O)OC)c1,51.4
26,CN(C)C(=O)CN1CCOCC2(C1)CN(c1ncc(F)cn1)CCO2 (stereo not drawn),10.6
